An excerpt weighted towards active compounds, which were near 12% of everything screened.
Sm TGR inh: qHTS Assay for the Inhibitors of Schistosoma Mansoni Peroxiredoxins. actives 3% (n = 360,000). Potency, µM (highest dose often 114 µM), most hits filed as inhibitors. purified TGR, DTNB reduction, TNB absorbance 405 nm; also: nearly all actives have a fitted effect of over 60% in size
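TGR 20 nM + NADPH 100 uM (dispensed conc.), cpd preinc 15 min RT; start with NADPH (500 uM addition) then DTNB (15 mM addition). Kinetic TNB absorbance, 405 nm filter. Four-parameter Hill fit across titration.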
SARS PLP yeast: qHTS of Yeast-based Assay for SARS-CoV PLP | AID 485353, 2010 | Potency, µM (titrated, usually from 32.9 µM), actives largely listed as activators | actives 0.19% (n = 330,000) | S. cerevisiae expressing SARS-CoV PLpro, growth rescue; calls by dose curve; also: nearly all actives have a fitted effect of over 55% in size
Pf growth 96h: Primary qHTS for delayed death inhibitors of the malarial parasite plastid, 96 hour incubation; P. falciparum luciferase reporter growth, 96 h; Potency, µM (highest dose often 28.7 µM), usual class: inhibitors; actives 6.9% (n = 320,000); AID 504834, 2011
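96 h incubation, 37 C, 5% CO2, of luciferase-reporter P. falciparum-infected RBCs (2% hematocrit, 0.05% parasitemia final) with test compounds; endpoint luminescence.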
Pf growth 48h: Primary qHTS for delayed death inhibitors of the malarial parasite plastid, 48 hour incubation; P. falciparum luciferase growth in erythrocytes, 48 h; Potency, µM (series often up to 28.7 µM), actives largely listed as inhibitors; actives 5.9% (n = 310,000); AID 504832, 2011
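First compound was added to culture medium, then infected red cells at 0.1% parasitemia and 2% hematocrit (final). After incubation at 37 C under 5% CO2, luciferase detection reagent was dispensed and light output recorded.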
Of the large screens only hits and unclear results are named; the others gave an inactive call; ! = not confirmed by another sample. Unless noted, calls follow the shape of the dose curve; as a rule, active = well fitted curve in the direction sought with a large enough effect; inconclusive = small, poorly fitted or top-dose-only effect, or another doubt; inactive = no such curve, though single readings can be large; an effect the other way counts as inactive or inconclusive.

CCOc1ccc2nc(NC3=NC(c4ccc(OC)cc4)CC(=O)N3)nc(C)c2c1 (stereo not drawn)	Sm TGR inh inconclusive, Pf growth 96h 10.4µM, Pf growth 48h inconclusive
Cc1cccc(OCC(=O)OCc2cc(=O)n3nc(C4CCCCC4)sc3n2)c1	none (no result: SARS PLP yeast, Pf growth 96h, Pf growth 48h)
Oc1ccc(N2CCN(C(c3ccncc3)c3nnnn3C3CCCC3)CC2)cc1 (stereo not drawn)	Pf growth 96h inconclusive, Pf growth 48h inconclusive
CC(CCN1C(N(C)C)=NC[C@@H]1C)c1ccccc1 (stereo partly drawn)	Pf growth 48h inconclusive
O=C(c1ccc(Br)cc1)N1CCCC(c2nc(-c3cccs3)no2)C1 (stereo not drawn)	Pf growth 96h inconclusive
COc1ccc(-c2c3c(=O)n(C)c(=O)n(C)c3c3n2-c2ccccc2NC3c2ccc(OC)cc2)cc1 (stereo not drawn)	none (no result: SARS PLP yeast, Pf growth 96h, Pf growth 48h)
c1ccc(-c2nc(NCc3cccnc3)c3oc4ccccc4c3n2)cc1	Pf growth 96h 9.3µM, Pf growth 48h inconclusive
CCn1c2c(c(=N)c3ccccc31)CCC2	Pf growth 96h inconclusive, Pf growth 48h inconclusive
CCCN(CCC)S(=O)(=O)c1ccc(C(=O)Nc2cc3oc4ccccc4c3cc2OC)cc1	Pf growth 48h 10.4µM
COc1ccc([C@]23Cc4cc(OC)c(OC)cc4C(O2)c2c(cc(-c4ccccc4)oc2=O)O3)cc1	Sm TGR inh inconclusive, Pf growth 96h inconclusive, Pf growth 48h inconclusive
COc1ccc(C(=O)NCCNc2ccc([N+](=O)[O-])cc2)cc1OC	Pf growth 96h 5.2µM
COc1cccc(CN2CCN(Cc3cc4ccccc4o3)CC2CCO)c1 (stereo not drawn)	none
Cc1ccccc1C(=O)Nc1sc2c(c1C(=O)N1CCCCC1)CCC(C)C2 (stereo not drawn)	none (no result: SARS PLP yeast, Pf growth 96h, Pf growth 48h)
Cc1ccc(-n2cnc3scc(-c4cccs4)c3c2=O)cc1	Pf growth 48h inconclusive
O=C(c1cc(COc2c(F)cccc2F)on1)N(Cc1ccccc1)CC1CC1	none
O=C(NCc1ccco1)C12CN(Cc3ccccc3)CC1C(c1ccc([N+](=O)[O-])cc1)=NO2 (stereo not drawn)	Pf growth 48h 11.7µM
CCOC(=O)[C@@H]1[C@H]2COc3ccccc3[C@H]2N2C(=O)N(c3cccc(Cl)c3)C(=O)[C@@]12C	Pf growth 96h inconclusive
CC(=O)Nc1ccc(NC(=O)CC(NC(=O)c2ccccc2)c2ccccc2)cc1 (stereo not drawn)	none
Cc1cccc(NC(=O)c2ccc3nc(CCc4ccccc4)oc3c2)c1C	none (no result: SARS PLP yeast, Pf growth 96h, Pf growth 48h)
COc1ccc(C(=O)/C=C/C(=O)N(CC(=O)NC2CCCCC2)Cc2ccccc2)c(O)c1	Sm TGR inh 1.4µM, Pf growth 96h 2.6µM, Pf growth 48h inconclusive
O=C(Oc1cccc2cccnc12)c1cccs1	Pf growth 96h inconclusive, Pf growth 48h inconclusive
CC1=C(C(=O)OCc2ccccc2)C(c2ccc(C)o2)C2=C(CCCC2=O)N1 (stereo not drawn)	Sm TGR inh inconclusive, Pf growth 48h 12µM
O=C(c1ccoc1)N1CCC2(CCCN(Cc3ccc(F)c(F)c3)C2)C1 (stereo not drawn)	Pf growth 96h 12µM, Pf growth 48h inconclusive
COCCOC(=O)C1=C(C)NC(C)=C(C(=O)OCCOC)C1/C=C/c1ccccc1OC	Pf growth 96h 9.3µM, Pf growth 48h inconclusive
Cc1ccc(NC(=O)c2ccc(=O)[nH]n2)cc1S(=O)(=O)Nc1ccc(SC(F)F)cc1	none (no result: Sm TGR inh, Pf growth 96h, Pf growth 48h)
CC(C)(C)c1cc(C=C(C#N)C#N)cc(C(C)(C)C)c1O	Sm TGR inh inconclusive, Pf growth 96h 1.5µM, Pf growth 48h 2.6µM (no result: SARS PLP yeast)
Cc1ccc(C)c(C(=O)COc2ccccc2[N+](=O)[O-])c1	none
CN1c2ccc(Cl)cc2C(=O)NC1C1CC=CCC1 (stereo not drawn)	Pf growth 96h 11.7µM
Cc1ccc(-c2nc3ccc(Cl)cn3c2Nc2ccc3c(c2)OCCO3)o1	Sm TGR inh 28µM (no result: SARS PLP yeast, Pf growth 96h, Pf growth 48h)
Cc1cccc(C(=O)NC(=S)Nc2ccc(N3CCOCC3)cc2)c1	Sm TGR inh 14µM, Pf growth 96h inconclusive
CCCCNC(=O)CC1Nc2ccccc2NC1=O (stereo not drawn)	none
CCOc1ccc(CN2CCN(C3CCC3)CC2CCO)cc1 (stereo not drawn)	Sm TGR inh 12.6µM
Cc1ccc(C)c(CN2CCCN(Cc3ccc(F)cc3)S2(=O)=O)c1	none (no result: SARS PLP yeast, Pf growth 96h, Pf growth 48h)
COc1ccc(C(=O)Nc2ccccc2-c2nnn(CC(=O)N3CCOCC3)n2)cc1	none
Cc1ccc(C(=O)NCC(=O)N2CCC(Cc3ccccc3)CC2)cc1	Pf growth 96h inconclusive
COc1cc(/C=N/NC(=O)c2ccccn2)ccc1OC(=O)c1ccc(Br)cc1	none
CCCC(=O)Nc1sc2c(c1C#N)CC(C)(C)NC2(C)C	Pf growth 96h 2.1µM
O=C(C1=C[C@@H](c2ccccc2)C[C@@H](OCc2ccc(CO)cc2)O1)N1CCN(Cc2ccc3c(c2)OCO3)CC1	Pf growth 96h inconclusive, Pf growth 48h inconclusive
CCOc1nc(N=C(N)N)nc2c(C)cccc12	Pf growth 96h 0.59µM, Pf growth 48h 8.3µM
CNC(=O)c1ccc(NC(=O)Cc2ccc(S(=O)(=O)N3CCOCC3)s2)cc1	Pf growth 96h 14.7µM
CCOc1cc(NS(=O)(=O)c2ccc(OC)cc2)c(OCC)cc1NC(=O)c1ccco1	none
Cc1cc(C)cc(OCC(=O)N2CCC(c3nc4ccccc4o3)CC2)c1	none (no result: SARS PLP yeast, Pf growth 96h, Pf growth 48h)
CCOC(=O)c1ccc(N=Cc2c(O)c3ccccc3oc2=O)cc1	Pf growth 96h inconclusive
COc1ccc(-n2ncc(C(C)NS(=O)(=O)c3cc(F)ccc3C)c2C)cc1 (stereo not drawn)	none
Fc1ccccc1-c1csc(=Nc2cccnc2)n1CCCn1ccnc1	Pf growth 96h 14.7µM, Pf growth 48h 7.38µM
Cc1ccccc1-n1nc(C)c2cc(C(=O)N3CCN(S(=O)(=O)c4ccc(Cl)cc4)CC3)sc21	Pf growth 96h 1.9µM, Pf growth 48h 5.2µM
Nc1cc(Cl)ccc1N1CCCCCC1	Sm TGR inh 6.3µM, Pf growth 48h 2.6µM
COc1ccc(-n2c(SCC(=O)Nc3nccs3)nc3c(c2=O)SC(C)C3)cc1 (stereo not drawn)	Pf growth 96h 1µM, Pf growth 48h 1.7µM
COc1ccc(Cc2nnc(NC(=O)c3ccccc3C)s2)cc1	Pf growth 96h 2.1µM
c1ccc(N2CCN(c3nnc(Cc4cccnc4)c4ccccc34)CC2)nc1	Pf growth 48h 7.4µM
O=C(CN1CCN(S(=O)(=O)c2ccc(Cl)cc2)CC1)NCC1(N2CCOCC2)CCCCC1	Sm TGR inh inconclusive, Pf growth 96h inconclusive, Pf growth 48h inconclusive
COc1ccccc1-c1sc2cc3c(cc2c1C#CC1(O)CCCCC1)OCO3	Pf growth 96h 4.7µM, Pf growth 48h inconclusive
O=C(OC1CCCCC1)c1ccc(NC(=O)c2ccco2)cc1	Pf growth 96h 2.9µM, Pf growth 48h inconclusive
COc1ccc(CNCCC(c2ccc(OC(C)C)cc2)c2ccccc2OC)cc1 (stereo not drawn)	Pf growth 96h inconclusive, Pf growth 48h inconclusive
COc1ccccc1CNCCS(=O)(=O)NN1CCOCC1	none (no result: Sm TGR inh, Pf growth 96h, Pf growth 48h)
COc1ccc(C(=O)CC2SC(N)=NC2=O)cc1 (stereo not drawn)	none
CCC(=O)N1CCc2cc(Br)cc(S(=O)(=O)CCC(=O)Nc3ccc(CC)cc3)c21	none (no result: SARS PLP yeast, Pf growth 96h, Pf growth 48h)
CCCN1C(=O)CC(c2ccco2)Sc2ccccc21 (stereo not drawn)	Sm TGR inh 14µM, Pf growth 48h inconclusive
N/C(=N\S(=O)(=O)c1ccccc1)c1ccc([N+](=O)[O-])cc1	Sm TGR inh 12.6µM
